# Data taken from PubChem BioAssay AID1964107 (National Center for Advancing Translational Sciences (NCATS), 2024).
# Out of some 31,000 compounds screened, about 360 (1.2%) were called active. Roughly 8% stayed inconclusive and do not appear here. Shown is part of a subset that was picked to be rich in actives. Values without a mark were called inactive. The call rests on the fitted dose curve.
# Molecular target: Polyprotein P1234 (Chikungunya virus (strain S27-African prototype)) (UniProt Q8JUX6)
# Experiment: Primary qHTS for inhibitors of NSP2Pro chikungunya virus (CHIKV); further: nearly all actives have a fitted effect of over 60% in size
# Conditions: FRET peptide cleavage, fluorescence 1 h; series mostly up to 24.9 µM; activity change, negative = inhibition: at the top concentration
# Text: PI: Natalia J. Martinez Ph.D. National Center for Advancing Translational Sciences (NCATS), National Institute of Health (NIH), Rockville, Maryland Chikungunya virus (CHIKV) is a mosquito-borne RNA virus that has emerged as one of the most important global arboviral threats in the last decade. Although the first CHIKV vaccine has recently been FDA approved for use in healthy adults at increased risk, to date, there are no available antiviral drugs for CHIKV infection. CHIKV nsP2 protease plays a crucial role in the processing of the viral polypeptide precursor to release enzymes required for viral replication, thus making it a promising drug target for antiviral discovery. Here, we established a high-throughput pipeline to identify small molecule inhibitors of nsP2 proteolytic activity. The pipeline is composed of a suite of 1,536-well in vitro assays to support quantitative high-throughput (qHTS) screening campaigns. Specifically, we developed a fluorescence resonance energy transfer (FRET)-based assay using a fluorogenic peptide substrate encompassing an endogenous cleavage site and purified recombinant protease domain (nsP2pro). Using this assay, we interrogated ~37,000 small molecules, including those in drug repurposing libraries as well as chemically diverse and medicinal chemistry-friendly compounds. Hits were selected for follow-up validation against full-length nsP2 and an additional peptide. FRET-based 1,536-well assays for papain, hepatitis C virus NS3-4A, and human furin proteases were implemented to characterize compound selectivity. […] Novel compounds were identified to be potential nsP2 inhibitors and molecular docking analyses were performed to explain the binding mode of selected hits. In vitro antiviral activity was evaluated for a subset of compounds using a high-throughput CHIKV infection assay. To our knowledge, the pipeline presented here is unprecedented for CHIKV antiviral discovery research.
# PROTOCOL TABLE (as described by Inglese J, Shamu CE and Guy RK. 2007) SEQUENCE No. (e.g., 1, 2, 3, etc.); […] (e.g., Cells, Incubation, Reagent, etc.); VALUE; DESCRIPTION. 1; Control / Compound; 20 nL; Echo 655 acoustic dispenser, Greiner 1536-well solid bottom black plate. 2; Enzyme; 4 uL; BioRAPTR FRD liquid dispenser (Beckman Coulter). 3; Incubation; 15 min; room temperature. 4; Reagent; 4 uL; 2.5 uM Peptide 2 substrate. 5; Incubation; 1 hr; room temperature. 6; Detection; Fluorescence; WiewLux microplate reader (PerkinElmer), 525 nm excitation, 598/25 nm emission. NOTES (numbers refer to sequence numbers above). 1. Briefly, 20 nL DMSO, positive control ZnAc (20nM final concentration), and test compounds were transferred into a 1,536-well solid bottom black plate (789176-F, Greiner One) via Echo 655 acoustic dispenser (Beckman Coulter). For primary screens, compounds were tested at 7 concentrations, 1:3 dilution points ranging from 25 uM to 34 nM. Follow-up confirmatory screens were carried out at 11 concentrations, 1:3 dilution points from 25 uM to 0.42 nM. 2. Four uL nsP2pro enzyme mix (150 nM final concentration) in 10 mM Tris-HCl pH 8.0 with 0.01% Tween 20 assay buffer was dispensed into the plate using a BioRAPTR FRD liquid dispenser (Beckman Coulter). 3. The plate was incubated at room temperature (protected from light) for 15 min 4. Four microliter of peptide 2 substrate (2.5 uM final concentration) in assay buffer was added to the plate. 5. After 1 hour, plates were immediately read on a ViewLux high-throughput CCD imager (Exposure = 10 sec, Gain = High, Speed = Slow, Binning = 2X). The above assay was also incorporated in the NCATS HTS facility41, which allowed for robotic liquid and compound dispensing, microplate handling, and fluorescence reading.. REFERENCE: Inglese J, Shamu CE and Guy RK, Reporting data from high throughput screening of small molecule libraries, Nature Chemical Biology, 2007, 3(8): 438-441. doi.org/10.1038/nchembio0807-438.
# On the % scale 0 is the no-effect control and ±100 the full control effect; potency means the concentration at half of the fitted maximal effect.
# Sequence of Polyprotein P1234 (Chikungunya virus (strain S27-African prototype)) (Q8JUX6 whole entry, looked up): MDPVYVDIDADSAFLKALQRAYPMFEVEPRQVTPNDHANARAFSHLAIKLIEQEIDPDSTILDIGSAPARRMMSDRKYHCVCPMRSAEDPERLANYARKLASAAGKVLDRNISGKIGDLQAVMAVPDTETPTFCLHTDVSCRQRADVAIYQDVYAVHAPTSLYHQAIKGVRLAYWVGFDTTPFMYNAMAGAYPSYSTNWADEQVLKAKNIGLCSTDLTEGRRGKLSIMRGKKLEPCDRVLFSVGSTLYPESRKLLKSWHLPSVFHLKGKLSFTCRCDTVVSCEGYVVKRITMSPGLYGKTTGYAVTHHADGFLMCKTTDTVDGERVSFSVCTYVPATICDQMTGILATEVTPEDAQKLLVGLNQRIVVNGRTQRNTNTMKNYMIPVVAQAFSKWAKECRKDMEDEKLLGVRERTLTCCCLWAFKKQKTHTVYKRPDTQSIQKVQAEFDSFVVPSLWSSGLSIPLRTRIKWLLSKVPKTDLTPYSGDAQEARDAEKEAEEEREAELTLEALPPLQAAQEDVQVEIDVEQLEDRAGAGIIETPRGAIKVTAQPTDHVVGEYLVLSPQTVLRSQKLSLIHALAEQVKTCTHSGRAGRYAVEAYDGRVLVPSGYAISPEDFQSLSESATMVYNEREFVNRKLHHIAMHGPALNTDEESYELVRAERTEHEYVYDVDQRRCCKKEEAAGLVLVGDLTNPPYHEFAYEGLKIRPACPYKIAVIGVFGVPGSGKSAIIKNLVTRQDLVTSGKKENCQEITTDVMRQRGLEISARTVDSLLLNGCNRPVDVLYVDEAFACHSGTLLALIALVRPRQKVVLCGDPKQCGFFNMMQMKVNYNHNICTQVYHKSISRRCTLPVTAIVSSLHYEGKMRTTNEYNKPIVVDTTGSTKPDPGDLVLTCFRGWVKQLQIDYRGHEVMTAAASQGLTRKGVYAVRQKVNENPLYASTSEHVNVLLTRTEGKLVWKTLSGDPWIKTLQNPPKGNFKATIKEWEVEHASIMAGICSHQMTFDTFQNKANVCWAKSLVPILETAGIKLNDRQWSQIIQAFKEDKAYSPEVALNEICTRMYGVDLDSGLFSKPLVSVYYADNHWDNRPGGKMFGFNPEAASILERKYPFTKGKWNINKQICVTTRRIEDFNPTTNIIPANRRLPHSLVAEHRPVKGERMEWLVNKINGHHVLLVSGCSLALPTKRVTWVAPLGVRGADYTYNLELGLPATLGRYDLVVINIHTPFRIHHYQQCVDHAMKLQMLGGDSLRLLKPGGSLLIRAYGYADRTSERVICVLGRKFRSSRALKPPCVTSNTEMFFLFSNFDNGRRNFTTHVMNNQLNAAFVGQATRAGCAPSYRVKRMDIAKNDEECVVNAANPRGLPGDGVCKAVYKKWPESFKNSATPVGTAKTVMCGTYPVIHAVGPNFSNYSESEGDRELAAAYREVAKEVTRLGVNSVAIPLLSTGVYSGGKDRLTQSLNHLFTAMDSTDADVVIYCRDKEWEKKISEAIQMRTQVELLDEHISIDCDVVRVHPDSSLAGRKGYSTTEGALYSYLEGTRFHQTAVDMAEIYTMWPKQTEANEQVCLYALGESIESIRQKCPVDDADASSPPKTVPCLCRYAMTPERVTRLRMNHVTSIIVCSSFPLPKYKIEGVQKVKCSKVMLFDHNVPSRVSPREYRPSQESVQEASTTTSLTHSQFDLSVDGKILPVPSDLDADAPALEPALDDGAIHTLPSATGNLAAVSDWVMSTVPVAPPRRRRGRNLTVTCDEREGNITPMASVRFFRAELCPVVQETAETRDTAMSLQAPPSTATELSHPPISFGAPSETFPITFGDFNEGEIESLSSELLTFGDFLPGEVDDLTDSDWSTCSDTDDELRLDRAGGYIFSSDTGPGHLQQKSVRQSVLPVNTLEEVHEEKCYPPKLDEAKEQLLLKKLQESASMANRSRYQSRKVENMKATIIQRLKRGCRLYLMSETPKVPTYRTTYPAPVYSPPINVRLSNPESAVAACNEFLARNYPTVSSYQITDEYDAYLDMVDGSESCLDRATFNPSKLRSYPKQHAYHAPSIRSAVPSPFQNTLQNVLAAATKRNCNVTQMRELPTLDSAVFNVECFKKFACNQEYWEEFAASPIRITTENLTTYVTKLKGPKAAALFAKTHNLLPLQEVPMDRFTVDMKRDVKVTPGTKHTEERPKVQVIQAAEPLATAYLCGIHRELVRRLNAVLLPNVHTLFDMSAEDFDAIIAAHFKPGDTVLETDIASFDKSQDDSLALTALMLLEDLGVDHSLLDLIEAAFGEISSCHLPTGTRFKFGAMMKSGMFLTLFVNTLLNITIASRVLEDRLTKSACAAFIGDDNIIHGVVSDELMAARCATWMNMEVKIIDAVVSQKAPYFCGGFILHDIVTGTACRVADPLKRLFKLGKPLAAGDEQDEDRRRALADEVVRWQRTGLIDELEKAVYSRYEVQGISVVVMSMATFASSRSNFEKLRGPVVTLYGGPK
Compound,"activity change, negative = inhibition",Potency,outcome
Cc1cc(C)cc(NC(=O)CSc2nc(=O)n(CCN3CCOCC3)c3c2CCC3)c1,–,–,inactive
CN(C)c1cccc(-c2cnc(Nc3cnccn3)c3c2CCO3)c1,–,–,inactive
C=CC1C(OC2OC(CO)C(O)C(O)C2O)OC=C(C(=O)OC)C1CC1CC(=O)CC(CCc2ccc(O)cc2)O1 (stereo unspecified),7.34% [at 10 µM],–,–
CCOc1ccc(N(CC)C(=O)C2CCN(S(=O)(=O)c3cccc4nonc34)CC2)cc1,-21.2%,–,–
O=C(Cn1nc(C2CC2)ccc1=O)NCCc1ccccc1,-6.14%,–,–
COc1cccc(-c2cn3c(n2)N(C(=O)c2cnccn2)CCC3)c1,5.42%,–,–
COc1cc(OC)c(C(CC(=O)N2CC(C)CC(C)C2)c2ccc3c(c2)OCO3)c(OC)c1 (stereo unspecified),–,–,inactive
COc1ccc(N2Cc3cccc(C(=O)O)c3C2=O)cc1OC,-3.96%,–,–
O=C(C1CCCC1)N1CC2(CCCN(Cc3ccccn3)C2)Cc2ccccc21 (stereo unspecified),–,–,inactive
FC(F)(F)c1cccc(N2CCN(C(=S)Nc3ccncc3)CC2)c1,0.924%,–,–
Cc1ccccc1[C@@H](C(=O)NC1CCCCC1)N(C(=O)Cn1ccnc1C)c1cccc(F)c1,4.93%,–,–
CCOCCCNC(=O)c1cc2c(=O)n3ccccc3nc2s1,-12%,–,–
Cc1ccc(N2CCN(C(=O)CCc3c(C)nc4c(c3C)c(=O)n(C)c(=O)n4C)CC2)c(C)c1,-6.64%,–,–
CCOc1ccc(N(Cc2ccccc2)C(=O)c2nc(SCC)ncc2Cl)cc1,4.15%,–,–
Cc1ccc(NC(=O)CSc2nc3c(c(=O)[nH]2)CN(Cc2ccc4c(c2)OCO4)CC3)cc1C,-21.7%,–,–
CCOc1ccc(NC(=O)Cn2nc3n(c2=O)CCN(Cc2ccccc2C)C3=O)cc1,-3.88%,–,–
O=C(Nc1ccc2ncnc(N3CCCCC3)c2c1)C1CCCCC1,–,–,inactive
O=C(CSc1ncc(CO)n1Cc1ccc(Cl)cc1)NCc1ccc(F)cc1,-6.18%,–,–
N#Cc1ccc(-c2ccc(NC(=O)c3cccs3)cn2)cc1,4.86%,–,–
CCOc1ccc(NC(=O)c2c(NC(=O)Cc3ccccc3)sc3c2CCCCC3)cc1,–,8.91 µM (active),–
CC(C)Oc1cccc(-c2cnc(N3CCC(C(N)=O)CC3)s2)c1,0.0009%,–,–
COc1ccc(C2=NS(=O)(=O)N(C)C(C(=O)NC(C)c3ccccc3)=C2)cc1 (stereo unspecified),-13.3%,–,–
CC1=C(C(=O)N2CCN(c3cccc(C(F)(F)F)c3)CC2)C2(CCCCC2)OC1=O,-21.5%,–,–
COc1ccc(C2=Nn3c(nnc3-c3ccccc3O)SC2)cc1,2.77%,–,–
O=C(Cn1ccn2nc3c(c2c1=O)CCCCC3)NCc1ccccc1Cl,-6.55%,–,–
O=C(c1cccc(F)c1)N1CCCC(CN2CCOCC2)CC1 (stereo unspecified),–,–,inactive
